Test results: PubChem BioAssay (NCI)
The panel holds about 83,000 compounds, 20% with a hit somewhere; the sample as a whole holds those more often.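 Single-dose data. Exposure time 48 hours. Values below 10 considered active.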 A number with no mark means an inactive call. Activity calls are given as the source filed them.

Assays:
Test in all cases: NCI-60 one-dose screen, 48 h (100 = growth as untreated, 0 = no growth, -100 = all killed)
Settings in all cases: 10 µM
SR leukemia = tested on: SR leukemia
RPMI-8226 leukemia = tested on: RPMI-8226 leukemia
OVCAR-8 ovarian = tested on: OVCAR-8 ovarian
OVCAR-5 ovarian = tested on: OVCAR-5 ovarian
SK-OV-3 ovarian = tested on: SK-OV-3 ovarian
IGROV1 ovarian = tested on: IGROV1 ovarian
OVCAR-3 ovarian = tested on: OVCAR-3 ovarian
HS 578T breast = tested on: HS 578T breast
NCI/ADR-RES ovarian = tested on: NCI/ADR-RES ovarian
T-47D breast = tested on: T-47D breast
BT-549 breast = tested on: BT-549 breast
MDA-MB-435 melanoma = tested on: MDA-MB-435 melanoma
SW-620 colon = tested on: SW-620 colon
MCF7 breast = tested on: MCF7 breast
HCT-116 colon = tested on: HCT-116 colon
HCC-2998 colon = tested on: HCC-2998 colon
KM12 colon = tested on: KM12 colon
OVCAR-4 ovarian = tested on: OVCAR-4 ovarian

| Compound | growth (SR leukemia) | growth (RPMI-8226 leukemia) | growth (OVCAR-8 ovarian) [%] | growth (OVCAR-5 ovarian) [%] | growth (SK-OV-3 ovarian) [%] | growth (IGROV1 ovarian) [%] | growth (OVCAR-3 ovarian) | growth (HS 578T breast) [%] | growth (NCI/ADR-RES ovarian) | growth (T-47D breast) | growth (BT-549 breast) | growth (MDA-MB-435 melanoma) | growth (SW-620 colon) [%] | growth (MCF7 breast) | growth (HCT-116 colon) | growth (HCC-2998 colon) | growth (KM12 colon) | growth (OVCAR-4 ovarian) [%] |
| --- | --- | --- | --- | --- | --- | --- | --- | --- | --- | --- | --- | --- | --- | --- | --- | --- | --- | --- |
| Clc1ccc(C2=NN=C3C(Cc4ccccc4)=Nc4ccccc4N3C2)cc1 | 25.4% | 49.4% | 75.5 | 90 | 112 | 83.8 | 65.8% | 90.1 | 74.4% | 95% | 88.8% | 73% | 91.8 | 88.7% | 53.1% | 68.5% | 63.6% | – |
| O=C(Nc1ccc(OCc2nnc(-c3ccc(Cl)cc3)o2)c(F)c1)Nc1ccc(Cl)c(C(F)(F)F)c1 | -15.4% (active) | -22.2% (active) | 11.6 | 26.6 | – | – | 0.829% (active) | 14.5 | 7.99% (active) | 4.57% (active) | -13.9% (active) | 8.01% (active) | 15.7 | 3.17% (active) | 2.12% (active) | 9.15% (active) | 3.14% (active) | 17.2 |
| COc1ccc(/C=c2\sc3n(c2=O)C(c2cc(OC)c(OC)c(OC)c2)C=C(c2ccc(OC)c(OC)c2)N=3)cc1OC (stereo not drawn) | 91.5% | 63.7% | 98.8 | – | 108 | – | 103% | 90.8 | 97.5% | – | 88.5% | 86.1% | 109 | 86.2% | 89.4% | 106% | 95.8% | – |
| O=C(CCn1cnc2c(cc(-c3ccccc3)n2-c2ccccc2)c1=O)Nc1ccc(F)cc1 | 72.3% | 79.3% | 54 | 85.8 | 64.6 | 81.3 | 76.7% | 63.1 | 55.1% | 68.2% | 57.8% | 85.2% | 95.9 | 74.7% | 62.5% | 86.2% | 73.8% | – |
| COc1ccc2c(c1)CC=C1[C@@H]2CC[C@]2(C)C(=O)/C(=N/O)C[C@@H]12 | 74.6% | 83.8% | 102 | 86.1 | 116 | – | 106% | 90.3 | 90.3% | 90.2% | 88.8% | 90.5% | 78.4 | – | 61.9% | – | 92.6% | – |
| Cc1cc(=O)n2nnc3cc(C(F)(F)F)ccc3n12 | 104% | 107% | 111 | 121 | – | – | 114% | 117 | 110% | 116% | 127% | 99.4% | 118 | 120% | 103% | 104% | – | 116 |
| c1ccc(CCCCc2ccc3ccccc3n2)cc1 | 99.7% | 103% | 101 | 97.9 | – | 100 | – | 98.7 | 102% | – | 102% | 108% | 102 | 108% | 96% | 92.9% | 106% | 111 |
